# Test results from PubChem BioAssay (NCATS).
# Calls of active or inactive are those of the source. Calls follow the shape of the dose curve; as a rule, active = well fitted inhibition curve with a large enough effect; inconclusive = small, poorly fitted or top-dose-only effect; inactive = no such curve, though single readings can be large or run the other way.
# Test: qHTS assay for measurement of the activity of small molecule inhibitors on Zika virus induced Caspase-3 activity in human astrocytoma cells (AID 1224859)
# Conditions: SNB-19 ZIKV-induced caspase-3/7, luminescence, 6 h; series mostly up to 45.7 µM
# From the text: National Center for Advancing Translational Sciences [NCATS]
# Johns Hopkins University School of Medicine
# Increase in the Caspase-3 activity indicates an activation of apoptosis cell death pathway caused by Zika virus infection in certain types of neuronal cells including human neural progenitor cells (hNPCs), astrocytes, and astrocytoma cell line (SNB-19). This cell-based caspase-3 activity assay measures the increased caspase-3 activity in the astrocytoma cell line (SNB-19) after a 6-hour Zika virus infection with a luminescence readout. A decrease in the luminescence signal in this assay by small molecule treatment indicates an inhibitory effect of that small molecule on the Zika virus induced caspase-3 activity that may correlate with its effect on reduction of Zika virus caused cell death.
# The medium for SNB-19 cells is composed of RPMI 1640 (ATCC, Cat.# 30-2001), 10% fetal bovine serum (FBS) (GE healthcare Life Sciences, Cat.# SH30071.03), and 1% Pen/Strep (Gibco, Cat.# 15140-122). A Caspase-Glo 3/7 assay kit (catalog number G8092; Promega, Madison, WI) was used to detect caspase-3 activity induced by Zika virus infection in human cells. The reagent mixture was reconstituted as described in the protocol from the manufacturer. Polystyrene tissue culture treated and PDL coated white plates were obtained from Greiner Bio-One (Monroe, NC). Cells were seeded in 384- or 1536-well assay plates and cultured at 37 C with 5% CO2 for 16 to 20 hours. The typical cell seeding density in the 1536-well plate assay is 250 cells/well in 3ul medium for SNB-19 cells in tissue culture treated plates. Compounds were added to cells and incubated for one hour before addition of ZIKV solution to cells (2 FFU/cell). After incubation at 37 C with 5% CO2 for 6 hours, the reagent mixture of Caspase-Glo 3/7 assay kit was added to each well, followed by incubation at room temperature for 30 minutes. The luminescence intensity of the assay plates was measured using a ViewLux plate reader (PerkinElmer). Data were normalized by using the cell-containing wells without ZIKV as a negative control (0% induction of caspase 3/7 activity) and wells containing ZIKV infected cells (Caspase-3 activity induced) as a positive control (100% induction of caspase 3 activity). The percentage inhibitions of the increased Caspase-3 activity by small molecule inhibitors were then calculated.
row,Compound,outcome
1,C/C=C/C=N/NC(=O)c1ccncc1,inactive
2,CCNC(=O)NCc1cccc(Cl)c1,inactive
3,O=C(c1ccc(F)cc1)C1CCN(CCn2c(=S)[nH]c3ccccc3c2=O)CC1,inactive
4,COc1ccc(C(=O)c2ccccc2O)c(O)c1,inactive
5,COP(=O)(OC)OC(c1ccc(Cl)cc1)P(=O)(OC)OC (stereo not given),inactive
6,C/C=C/c1ccc(O)c(OC)c1,inactive
7,O=C(CCN1CCN2CCCC2C1)N1c2ccccc2Sc2ccc(Cl)cc21 (stereo not given),inactive
8,Cc1cccc(C)c1NC(=O)c1ccccc1C(=O)O,inactive
9,CCOC(=O)C(C#N)=C(c1ccccc1)c1ccccc1,inactive
10,CN1CCN(C2=Nc3cc(F)ccc3Cc3ccccc32)CC1,inactive
11,CN1CCC[C@@H]1CCO[C@](C)(c1ccccc1)c1ccc(Cl)cc1,inactive
12,O=C(Nc1ncc([N+](=O)[O-])s1)c1cccs1,inactive
13,CCCN(CCC)S(=O)(=O)c1ccc(C(=O)O)cc1,inactive
14,CC(=O)NO,inactive
15,CC(=O)Nc1ncc([N+](=O)[O-])s1,inactive
16,CCN(CC)CCOc1ccc2c(c1)C(=O)c1cc(OCCN(CC)CC)ccc1-2,inactive
17,C#C[C@]1(OC(C)=O)CC[C@H]2[C@@H]3CCC4=C/C(=N/O)CC[C@@H]4[C@H]3CC[C@@]21CC,inactive
18,Cc1ccc2c(Br)cc(Br)c(O)c2n1,inactive
19,CCC(CC)(CC(=O)Nc1cccc(/C=C/c2nc(C3CCC3)cs2)c1)C(=O)O,inactive
20,Cc1ccc(-c2ncc(Cl)cc2-c2ccc(S(C)(=O)=O)cc2)cn1,inactive

row,Compound,outcome
1,CC(C)=CCOc1ccc(/C=C/C(=O)c2ccc(OCC=C(C)C)cc2OCC(=O)O)cc1,inactive
2,Nc1nc(N)c(-c2ccccc2)s1,inactive
3,Cc1cc(CC(=O)O)c(C)n1-c1ccc(Cl)cc1,inactive
4,NC(=O)c1ccccc1O,inactive
5,CO[C@]12C[C@@H](COC(=O)c3cncc(Br)c3)CN(C)[C@@H]1Cc1cn(C)c3cccc2c13,inactive
6,CC(=O)N[C@@H](CCC(=O)O)C(=O)O,inactive
7,CCN(CC)CCNC(=O)c1cc(Br)c(N)cc1OC,inactive
8,O=C(O)C1(C(=O)O)CCC1.[NH2-].[NH2-].[Pt+2],inactive
9,O=C(O)CCNC(=O)c1ccccc1,inactive
10,CN(C)CCOC(c1ccc(Cl)cc1)c1ccccn1 (stereo not given),inactive
11,Cc1cccc(C)c1NC(=O)CN1CCCC1,inactive
12,CC(=O)O[C@]1(C(C)=O)CC[C@H]2[C@@H]3C=C(Cl)C4=CC(=O)CC[C@]4(C)[C@H]3CC[C@@]21C,inactive
13,Cc1c[nH]c2ccccc12,inactive
14,COc1cc(C(=O)N2CCCCCCC2)cc(OC)c1OC,inactive
15,CCCCCCCC/C=C\CCCCCCCCN,inactive
16,CCCCCCCCNC(C)C(O)c1ccc(SC(C)C)cc1 (stereo not given),inactive
17,CN=C(N)NCCC[C@H](N)C(=O)O,inactive
18,CC(=O)OCC(=O)[C@H]1CC[C@H]2[C@@H]3CCC4=CC(=O)CC[C@]4(C)[C@H]3CC[C@]12C,inactive
19,NCCNc1cccc2ccccc12,inactive
20,COc1ccc(/C=N/NC(=O)c2ccncc2)cc1OC,inactive
